FLuc inh-1: Firefly luciferase inhibition profiling of diverse chemical library using quantitative high-throughput screening | Luciferin 4-monooxygenase (Photinus pyralis), P08659 | purified P. pyralis luciferase, luminescence, biochemical | Potency, µM (highest dose often 115 µM), usual class: inhibitors | actives 2.5% (n = 76,000) | AID 1347043, 2019; note: % is set by controls: 0 for no effect and ±100 for the full control effect; nearly all actives have a fitted effect of over 65% in size
Target sequence (P08659 whole entry, looked up): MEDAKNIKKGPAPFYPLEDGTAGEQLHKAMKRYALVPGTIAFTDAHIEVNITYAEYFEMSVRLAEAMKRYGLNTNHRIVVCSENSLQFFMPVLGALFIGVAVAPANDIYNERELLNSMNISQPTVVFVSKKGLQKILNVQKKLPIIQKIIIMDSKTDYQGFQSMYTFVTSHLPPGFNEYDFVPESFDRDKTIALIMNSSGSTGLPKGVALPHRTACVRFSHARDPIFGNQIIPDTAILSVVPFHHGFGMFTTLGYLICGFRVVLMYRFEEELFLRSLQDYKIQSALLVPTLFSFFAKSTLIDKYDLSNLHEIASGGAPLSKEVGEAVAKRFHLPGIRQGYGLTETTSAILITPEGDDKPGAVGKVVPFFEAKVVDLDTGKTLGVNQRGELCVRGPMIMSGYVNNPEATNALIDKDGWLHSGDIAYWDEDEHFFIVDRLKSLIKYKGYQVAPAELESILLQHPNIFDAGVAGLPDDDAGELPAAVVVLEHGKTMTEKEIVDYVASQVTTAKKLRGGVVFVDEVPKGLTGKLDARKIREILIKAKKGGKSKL
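Purified 10nM P. pyralis luciferase with 10uM D-luciferin and 10uM ATP in 50mM Tris acetate pH 7.5, 10mM Mg acetate, 0.01% Tween-20, 0.05% BSA. qHTS titration; luminescence read by CCD imager.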
HEK293 tox: Cytotoxic Profiling in HEK 293 Cell Line of Diverse Libraries Using Quantitative High-Throughput Screening; actives 6.6% (n = 94,000); AID 1345083, 2018; HEK 293 viability, ATP luminescence (CellTiter-Glo), 48-72 h; Potency, µM (highest dose often 115 µM), without a hit: at the highest dose activity change, negative = cytotoxicity, most hits filed as inhibitors; note: % is set by controls: 0 for no effect and ±100 for the full control effect; nearly all actives have a fitted effect of over 60% in size
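Cells seeded first (HEK 293, 250 cells/well), then compound added by pintool. Incubation ran 48 or 72 hr at 37 degree Celsius. CellTiter-Glo was added and luminescence imaged after 10 min at room temperature.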
hNpr1 antagonist: Natriuretic polypeptide receptor (hNpr1) antagonism - Primary qHTS | HEK293 hNpr1 GloSensor cGMP, ANP-stimulated luminescence | Atrial natriuretic peptide receptor 1 (Homo sapiens), P16066 | Potency, µM (doses to about 46.3 µM), for the others: top-dose activity change, negative = inhibition, actives largely listed as inhibitors | AID 1347048, 2019 | actives 1.6% (n = 76,000); calls by dose curve; note: % is set by controls: 0 for no effect and ±100 for the full control effect; nearly all actives have a fitted effect of over 60% in size
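HEK293 cells stably expressing human Npr1 and cGMP GloSensor pGS-40F, loaded 2 h with 2% GloSensor reagent, given compound 30 min at room temperature. Luminescence read before and 20 min after 0.1 nM hNppA.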
NIH3T3 tox: Cytotoxic Profiling in NIH 3T3 Cell Line of Diverse Libraries Using Quantitative High-Throughput Screening | NIH 3T3 viability, CellTiter-Glo ATP luminescence, 48-72 h | Potency, µM (top dose mostly 96.7 µM), for inactives: top-dose activity change, negative = cytotoxicity, usual class: inhibitors | actives 4.3% (n = 94,000); note: % is set by controls: 0 for no effect and ±100 for the full control effect; nearly all actives have a fitted effect of over 55% in size
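Cells were seeded at 400 per well, treated with pin-transferred compound, and kept 48 or 72 hr at 37 °C before CellTiter-Glo addition and luminescence imaging of cellular ATP.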
FLuc SDR -ATP: Firefly luciferase (FLuc-C-HiBiT) SDR gain of signal screen - without ATP. shares compounds with FLuc inh-1. Purified FLuc-C-HiBiT, Nano-Glo HiBiT luminescence, no ATP. Potency, µM (top dose mostly 32.7 µM), without a hit: at the top dose activation (signal gain), usual class: activators. actives 7.8% (n = 1,300); note: nearly all actives have a fitted effect of over 55% in size
FLuc SDR ATP: Firefly luciferase (FLuc-C-HiBiT) SDR gain of signal screen - plus ATP | shares compounds with FLuc inh-1 | purified FLuc-C-HiBiT + ATP, HiBiT complementation luminescence | Potency, µM (highest dose often 32.7 µM), for the others: at the top dose activation (gain of signal), hits mostly activators | actives 8.7% (n = 1,300);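 note: signal reports ligand binding via conformational change of the enzyme rather than luciferase catalysis; % of control where 0% means no effect; nearly all actives have a fitted effect of over 55% in size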
FLuc inh-2: Firefly luciferase (FLuc-C-HiBiT) enzymatic inhibition screen - Functional assay. shares compounds with FLuc inh-1. purified FLuc-C-HiBiT enzyme, luciferin luminescence. Potency, µM (top dose mostly 32.7 µM), without a hit: top-dose activity change, negative = inhibition, actives largely listed as inhibitors. actives 42% (n = 1,300); note: % is set by controls: 0 for no effect and ±100 for the full control effect; nearly all actives have a fitted effect of over 70% in size
An asterisk follows results filed as active; [ ] = remark or other dose. An excerpt weighted towards active compounds, which were near 11% of everything screened. Unless noted, calls come from the whole dose curve; as a rule, active = well fitted curve in the direction sought with a large enough effect; inconclusive = small, poorly fitted or top-dose-only effect, or another doubt; inactive = no such curve, though single readings can be large; an effect the other way counts as inactive or inconclusive. Potency is the fitted concentration of half-maximal effect.

Results for Cc1c(Cn2ccnc2-c2cc(C#CCO)cs2)oc2ccccc12 ?
FLuc inh-1: inactive; HEK293 tox: inconclusive; hNpr1 antagonist: -3%; NIH3T3 tox: inconclusive

Results for Cn1nc(C2CC2)cc1NC(=O)c1ccccc1F ?
HEK293 tox: inactive; NIH3T3 tox: -16%[138 µM]

Results for O=C(NC1CCCCCC1)C1(CCO)CCN(c2ncccn2)C1 (centres undefined) ?
HEK293 tox: -2%; NIH3T3 tox: -5%

How did O=c1c2c(n(CCOc3ccccc3)n1-c1ccccc1)CN(Cc1nccs1)CC2 do in these assays?
FLuc inh-1: inactive; HEK293 tox: inconclusive; hNpr1 antagonist: 2%[70.6 µM]; NIH3T3 tox: -19%[138 µM]

What do the screens show for `COc1ccc2[nH]cc(CCNC(=O)c3ccc4c(c3)C(O)CCCCCN4C)c2c1` (centres undefined)?
FLuc inh-1: inactive; HEK293 tox: inconclusive; hNpr1 antagonist: -20%; NIH3T3 tox: inconclusive

How did CC(C)(C)CN1CCNc2cc(Nc3cccnc3)ncc2C1 do in these assays?
FLuc inh-1: 1.6µM*; HEK293 tox: -39%[172 µM]; hNpr1 antagonist: -1%[70.6 µM]; NIH3T3 tox: inconclusive; FLuc SDR -ATP: inconclusive; FLuc SDR ATP: inconclusive; FLuc inh-2: 6.4µM*

How did O=C1c2c(nc(COc3ccc(Cl)cc3)n2Cc2ccccc2)NCCN1CCOc1ccccc1 do in these assays?
FLuc inh-1: inactive; HEK293 tox: inconclusive; hNpr1 antagonist: -15%; NIH3T3 tox: inconclusive

How did CC(C)Oc1cccc(-c2cccc(COc3ccc4c(cnn4CC[S+](C)(=O)[O-])c3)c2)c1 do in these assays?
FLuc inh-1: 6.3µM*; HEK293 tox: 28µM*; hNpr1 antagonist: inconclusive; NIH3T3 tox: inconclusive; FLuc SDR -ATP: 13%; FLuc SDR ATP: 12%; FLuc inh-2: inconclusive

What do the screens show for `Fc1ccc2nc(CO[C@H]3CN(CC4CC4)C[C@H]3F)[nH]c2c1`?
FLuc inh-1: inactive; HEK293 tox: -2%[172 µM]; hNpr1 antagonist: -1%[70.6 µM]; NIH3T3 tox: -5%[138 µM]

How did Cc1ccccc1-c1noc(-c2ccc(N3CCCC3)c([N+](=O)[O-])c2)n1 do in these assays?
FLuc SDR -ATP: 22%; FLuc SDR ATP: inconclusive; FLuc inh-2: inconclusive

How did CCOc1cc2c(cn1)NCCN(Cc1ccc3[nH]ccc3c1)C2 do in these assays?
FLuc inh-1: inactive; HEK293 tox: inconclusive; hNpr1 antagonist: 3%[70.6 µM]; NIH3T3 tox: -23%[138 µM]

Results for CNC(=O)c1cccc(-c2cnc(NC(=O)c3cn(C)cn3)c3c2CCO3)c1 ?
FLuc SDR -ATP: 23%[49.3 µM]; FLuc SDR ATP: inconclusive; FLuc inh-2: inconclusive

How did COc1ccccc1-c1nnc2ccc(C(=O)NCC3CC3)cn12 do in these assays?
HEK293 tox: 3%[172 µM]; NIH3T3 tox: -22%[138 µM]

Results for COc1ccc(NC(=O)Nc2ccc(C)n(CC(=O)N3CCCC(C)C3)c2=O)cc1 (centres undefined) ?
FLuc inh-1: 7.1µM*; HEK293 tox: -16%; hNpr1 antagonist: 4%; NIH3T3 tox: -29%; FLuc SDR -ATP: inconclusive; FLuc SDR ATP: inconclusive; FLuc inh-2: 7.9µM*

Results for CCc1nn2c(-c3ccco3)ccnc2c1-c1ccc(F)cc1 ?
FLuc SDR -ATP: 15%; FLuc SDR ATP: 10%; FLuc inh-2: inconclusive

Results for CCOc1ccc(C(=O)N2CCC(Cc3nc(-c4cnccn4)no3)CC2)cc1 ?
FLuc inh-1: inactive; HEK293 tox: -27%; hNpr1 antagonist: -8%; NIH3T3 tox: inconclusive

How did CCN1CCN(C(=O)c2cc3n(n2)CC(c2ccc(Br)cc2)OC3)CC1 (centres undefined) do in these assays?
FLuc inh-1: inactive; HEK293 tox: inconclusive; hNpr1 antagonist: -25%; NIH3T3 tox: inconclusive

How did Cc1ccc(NC(=O)N2CCc3c(C(=O)NCc4ccco4)cccc32)cc1 do in these assays?
FLuc inh-1: 0.089µM*; HEK293 tox: inconclusive; hNpr1 antagonist: 1.1µM*; NIH3T3 tox: inconclusive; FLuc SDR -ATP: 9.9µM*; FLuc SDR ATP: 0.078µM*; FLuc inh-2: 0.05µM*

How did COc1cccc(-c2cc(C(=O)N3CCN(C)CC3)c3cnn(C)c3n2)c1 do in these assays?
HEK293 tox: -5%; NIH3T3 tox: -13%

What do the screens show for `COCC(=O)N1CCCC(C(=O)N2CCC(N3CCCC3=O)CC2)C1` (centres undefined)?
HEK293 tox: -2%; NIH3T3 tox: inactive

Results for O=C(Nc1ccccc1-c1nc2ccccc2s1)c1ccc(F)cc1 ?
FLuc SDR -ATP: 8%; FLuc SDR ATP: 7%; FLuc inh-2: -7%

What do the screens show for `COc1cccc(NC(=O)O[C@@H]2CC[C@]3(C)[C@H](CC[C@H]4OC(=O)C[C@H]43)[C@]2(C)CO)c1`?
FLuc inh-1: inactive; HEK293 tox: inconclusive; hNpr1 antagonist: -2%[70.6 µM]; NIH3T3 tox: -25%[174 µM]

How did Cn1cc(C(=O)NCC2CN([S+](=O)([O-])c3ccccc3Cl)CC23CN(c2ccccc2)C3)cn1 (centres undefined) do in these assays?
FLuc inh-1: inactive; HEK293 tox: inconclusive; hNpr1 antagonist: -15%; NIH3T3 tox: -23%

Results for Cc1noc(C)c1-c1cc2cc(CN(C)C)oc2c(NCc2ccccc2)n1 ?
FLuc inh-1: inactive; HEK293 tox: inconclusive; hNpr1 antagonist: 2%[70.6 µM]; NIH3T3 tox: inconclusive

Results for CCN1CCN(C(=O)c2cc(-c3ccc(F)cc3)c3nncn3n2)CC1 ?
HEK293 tox: -10%; NIH3T3 tox: -19%
